Data on twelve molecules can be found in PubChem BioAssay (NCATS).

A short description of experiment [1]: NS1 protein of Zika virus - qHTS assay to identify small molecule inhibitors in human HEK 293 cells (AID 1347053). Note: nearly all actives have a fitted effect of over 55% in size. Note: potency is the fitted concentration of half-maximal effect. Summed up: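 HEK 293 cells, seeded 20 h at 37 C, were pretreated with compound 1 h, then infected with ZIKV MR766 (MOI = 0.5) for 24 h. NS1 was read by TR-FRET with two anti-NS1 antibodies, normalized to uninfected and infected wells.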
A general note: Quantitative high-throughput screening tests each substance at several concentrations.

Experiment [2] can be described thus: qHTS of pediatric cancer cell lines to identify multiple opportunities for drug repurposing: Primary screen for TC32 cells (AID 1347089). Note: nearly all actives have a fitted effect of over 60% in size. The gist of the method:
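Luminescent ATP read-out (CellTiter-Glo) of metabolically active TC32 cells after 48 h exposure. Concentration-response curves came from 11-point (MIPE, 0.78 nM–46 µM) or 8-point (NPC, 0.59 nM–46 µM) primary titrations; follow-up used 11 points.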

Experiment [3] is described as follows: qHTS of pediatric cancer cell lines to identify multiple opportunities for drug repurposing: Primary screen for DAOY cells (AID 1347090). Note: nearly all actives have a fitted effect of over 55% in size. Note: potency is the fitted concentration of half-maximal effect. Summed up: (§1)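 Eight- or eleven-point concentration series, 48 h treatment at 37 degrees C in growth media; readout CellTiter-Glo luminescence. Potency and efficacy were taken from the concentration-response curves.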
Experiment [4] in a line: qHTS of pediatric cancer cell lines to identify multiple opportunities for drug repurposing: Primary screen for SJ-GBM2 cells (AID 1347091). Note: potency is the fitted concentration of half-maximal effect. The gist of the method:
as §1

Experiment [5] can be described thus: qHTS of pediatric cancer cell lines to identify multiple opportunities for drug repurposing: Primary screen for A673 cells (AID 1347092). Note: nearly all actives have a fitted effect of over 45% in size. Note: potency is the fitted concentration of half-maximal effect. The gist of the method: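 Cell viability of A673 measured by CellTiter-Glo ATP luminescence after 48 hours compound exposure. Dilution series spanned 0.78 nM to 46 µM (MIPE, 11-point) or 0.59 nM to 46 µM (NPC, 8-point); bortezomib 2.3 uM positive control.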

Experiment [6] can be described thus: qHTS of pediatric cancer cell lines to identify multiple opportunities for drug repurposing: Primary screen for NB-EBc1 cells (AID 1347095). Summed up:
(§2)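 500-1,000 cells/well; 5 h pre-incubation 37 °C/5% CO2; compound pinned; 48 h; CellTiter-Glo, 15 min RT; luminescence. MIPE 11-pt from 0.78 nM, NPC 8-pt from 0.59 nM final. Bortezomib 2.3 µM final as positive control.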

The nature of experiment [7]: qHTS of pediatric cancer cell lines to identify multiple opportunities for drug repurposing: Primary screen for U-2 OS cells (AID 1347096). Note: nearly all actives have a fitted effect of over 50% in size. Summed up: (§3)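 Cells (500-1,000/well) in growth media were settled 5 h at 37 degrees C, then given compounds for 48 h. Viability was read as CellTiter-Glo luminescence. Primary runs used MIPE at 11 points (0.78 nM-46 µM) and NPC at 8 points (0.59 nM-46 µM); follow-ups used 11 points.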

Experiment [8] is described as follows: qHTS of pediatric cancer cell lines to identify multiple opportunities for drug repurposing: Primary screen for LAN-5 cells (AID 1347100). Note: potency is the fitted concentration of half-maximal effect. Summed up: as §3
Experiment [9] can be described thus: qHTS of pediatric cancer cell lines to identify multiple opportunities for drug repurposing: Primary screen for Rh18 cells (AID 1347102). Note: nearly all actives have a fitted effect of over 65% in size. Summed up: as §3
The nature of experiment [10]: qHTS of pediatric cancer cell lines to identify multiple opportunities for drug repurposing: Primary screen for SK-N-SH cells (AID 1347098). Note: nearly all actives have a fitted effect of over 65% in size. Note: potency is the fitted concentration of half-maximal effect. The gist of the method: (§4)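 Cells (500-1,000/well) rested 5 h, then received compounds for 48 h; metabolically active cells were measured by CellTiter-Glo luminescence. Final concentrations spanned up to 46 µM (MIPE, 11-point) or 0.59 nM-46 µM (NPC, 8-point) in primary screens, 11-point in follow-ups.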

Experiment [11] can be described thus: qHTS of pediatric cancer cell lines to identify multiple opportunities for drug repurposing: Primary screen for NB1643 cells (AID 1347099). Note: nearly all actives have a fitted effect of over 50% in size. Note: potency is the fitted concentration of half-maximal effect. The gist of the method: as §2
Experiment [12] in a line: qHTS of pediatric cancer cell lines to identify multiple opportunities for drug repurposing: Primary screen for OHS-50 cells (AID 1347103). Note: nearly all actives have a fitted effect of over 40% in size. Note: potency is the fitted concentration of half-maximal effect. Summed up:
as §4

The nature of experiment [13]: qHTS of pediatric cancer cell lines to identify multiple opportunities for drug repurposing: Primary screen for SK-N-MC cells (AID 1347093). Note: potency is the fitted concentration of half-maximal effect. The gist of the method: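 Metabolically active cells were quantified by ATP-dependent luminescence (CellTiter-Glo, 15 min at room temperature) following 48 h treatment. Cells had been plated at 500-1,000 per well and settled for 5 h beforehand.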

Experiment [14] in a line: qHTS of pediatric cancer cell lines to identify multiple opportunities for drug repurposing: Primary screen for Saos-2 cells (AID 1347097). Note: nearly all actives have a fitted effect of over 40% in size. Summed up: as §2
A short description of experiment [15]: qHTS of pediatric cancer cell lines to identify multiple opportunities for drug repurposing: Primary screen for BT-37 cells (AID 1347094). Note: series mostly up to about 57 µM. The gist of the method:
as §2

Inconclusive results are not listed. Active and inactive are the calls of the source. Calls come from the whole dose curve; as a rule, active = well fitted curve in the direction sought with a large enough effect; inconclusive = small, poorly fitted or top-dose-only effect, or another doubt; inactive = no such curve, though single readings can be large; an effect the other way counts as inactive or inconclusive.

For the molecule `O=C1CCCC2=C1C(c1[nH]ncc1Cl)N=C(Nc1nc3ccccc3o1)N2` (stereo not given), the Potency result in experiment [1], in [2], in [3], in [4], in experiment [5] and in [6] was “inactive” each time. Moreover, the Potency result in experiment [7], in [8] and in experiment [9] was “inactive” in each case.
Take `Cc1c(C)c2c(c(C)c1O)CCC(C)(COc1ccc(CC3SC(=O)NC3=O)cc1)O2` (stereo not given): the Potency result in experiment [1], in experiment [2], in experiment [3], in experiment [4], in experiment [5] and in experiment [6] was “inactive” in each case. Moreover, the Potency result in [7], in experiment [10], in experiment [11], in [8], in experiment [9] and in experiment [12] was “inactive” throughout.
For the molecule `CC[C@@H](C)[C@H](NC(=O)[C@H](CC1CCCCC1)NC(=O)c1ccno1)C(=O)N1CCC2(CCc3ccccc32)CC1`, the Potency result in experiment [1], in experiment [2], in experiment [3], in experiment [5], in experiment [7] and in [10] was “inactive” throughout. Moreover, in experiment [9], the Potency result was “inactive”. Further, the Potency was 8.33 µM (active) in experiment [13], 23.5 µM (active) in experiment [11] and 17.2 µM (active) in experiment [12].
`CCCS(=O)(=O)Nc1ccc(F)c(C(=O)c2c[nH]c3ncc(-c4ccc(Cl)cc4)cc23)c1F`: the Potency result in experiment [1] and in [2] was “inactive” in each case. In addition, the Potency is 18.7 µM (active) in [3]; 18.7 µM (active) in experiment [4]; 9.35 µM (active) in experiment [5]; 10.5 µM (active) in experiment [13]; 4.82 µM (active) in experiment [10]; 3.32 µM (active) in [11]. The results for the Potency in experiment [8] and in experiment [12] were 20.9 µM (active) and 6.85 µM (active), respectively.
As for `CCc1ccc(CCOc2ccc(CC3SC(=O)NC3=O)cc2)nc1` (stereo not given), the Potency entry in [1], in experiment [2], in experiment [3], in [4], in [5] and in experiment [13] was “inactive” in each case. Moreover, the Potency result in experiment [6], in experiment [7], in [14], in experiment [11], in experiment [8] and in [9] was “inactive” throughout. Besides, the Potency result in [12] is “inactive”.
In the case of `OC[C@H](Cc1ccccc1)Nc1nc(Oc2ccc3c(c2)CCC3)nc2c1ncn2Cc1ccc(-c2ccccc2)cc1`, the Potency is 4.18 µM (active) in experiment [1], 11.8 µM (active) in experiment [3] and 1.87 µM (active) in experiment [13]. For the same molecule, the Potency entry in [2], in experiment [5], in [7], in experiment [10], in experiment [8] and in experiment [9] was “inactive” each time.
Take `NC(=O)c1ccc(-c2nc(-c3ccc4c(c3)OCCO4)c(-c3ccccn3)[nH]2)cc1`: the Potency entry in experiment [1], in experiment [2], in experiment [3], in [4], in experiment [13] and in experiment [7] was “inactive” throughout. In addition, the Potency result in experiment [14], in [11], in experiment [8] and in experiment [9] was “inactive” each time.
`CNC(=O)c1ccc(C)c(-n2c(C)cc(OCc3ccc(F)cc3F)c(Br)c2=O)c1`: the Potency result in experiment [1], in experiment [2], in [3], in experiment [4], in experiment [15] and in [7] was “inactive” each time. For the same molecule, the Potency entry in experiment [10] is “inactive”. Moreover, the Potency was 20.9 µM (active) in experiment [8] and 24.3 µM (active) in experiment [12].
For `Cc1cc(SCc2sc(-c3ccc(C(F)(F)F)cc3)nc2C)ccc1OCC(=O)O`, the Potency result in experiment [1], in experiment [2], in experiment [3], in [5], in [6] and in [7] was “inactive” throughout. Further, the Potency result in experiment [14], in experiment [8] and in experiment [9] was “inactive” throughout. Moreover, the Potency in [13] was 18.7 µM (active).
For `CS(=O)(=O)c1ccc(C(=O)Nc2ccc(Cl)c(-c3ccccn3)c2)c(Cl)c1`, the Potency entry in [1], in [2], in experiment [3], in [4], in experiment [6] and in experiment [7] was “inactive” each time. Moreover, the Potency entry in [10], in experiment [8], in experiment [9] and in experiment [12] was “inactive” in each case. Further, in experiment [13], the Potency is 2.64 µM (active).
Regarding `Cn1cc(-c2ccc3nnc(C(F)(F)c4ccc5ncccc5c4)n3n2)cn1`, the Potency entry in experiment [1], in experiment [2], in [3], in experiment [5], in [13] and in experiment [7] was “inactive” each time. Also, in [11], the Potency result was “inactive”.
For `Nc1nccc(-c2ccc3noc(-c4ccc(Cl)cc4)c3c2)n1`, the Potency entry in experiment [1], in [2], in [6], in [7], in [14] and in experiment [8] was “inactive” in each case. Further, the Potency entry in experiment [9] is “inactive”. In addition, the values for the Potency in experiment [5], in experiment [13] and in [11] were 7.43 µM (active), 10.5 µM (active) and 16.6 µM (active), respectively.
